Assay outcomes from PubChem BioAssay.
Sampled rows, rich in hits. Any-hit rate of the full collection: about 2.7%.
Nrf2 activator = activates Nrf2 signaling; AREc32 ARE-luciferase reporter (MCF7-derived line), luminescence, 24 h; Potency, µM (highest dose often 46.1 µM), for the others: top-dose activation, hits mostly activators; 410,000 tested, 0.31% active; AID 624171; also: potency is read from the fitted curve at half-maximal effect; % of control where 0% means no effect; nearly all actives have a fitted effect of over 65% in size
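ARE activation measured as luciferase luminescence (Steady-Glo, 30 min RT) in AREc32_Fluc cells after 24 hr compound exposure at 37 deg C, 5% CO2; cells seeded overnight at 1000/well in OPTI-MEM, 5% FBS.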
Nrf2 inh = inhibitors of Nrf2 signaling; A549 ARE-Fluc reporter, luciferase luminescence, 18-24 h; Potency, µM (doses to about 46 µM), for the others: top-dose activity change, negative = inhibition, actives largely listed as inhibitors; 360,000 tested, 2.1% active; AID 504444; also: potency is read from the fitted curve at half-maximal effect; % is scaled to controls: 0 for no effect and ±100 for the full control effect; nearly all actives have a fitted effect of over 60% in size
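A549 ARE_Fluc cells (5000/well, 5% FBS OPTI-MEM) pre-incubated 2 h, then treated with compounds 18-24 h at 37C/5% CO2 in concentration-response. CellTiter-Fluor viability read first; BugLite luciferase luminescence after 15 min at room temperature gives Nrf2 activity.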
12-LOX inh = blocks human arachidonate 12S-lipoxygenase; purified 12hLO, xylenol orange hydroperoxide absorbance; Potency, µM (highest dose often 108 µM), for the others: at the top dose activity change, negative = inhibition, most hits filed as inhibitors; P18054; AID 1671190; 580,000 tested, 1.1% active; also: potency is read from the fitted curve at half-maximal effect; % is scaled to controls: 0 for no effect and ±100 for the full control effect
Target sequence (P18054 whole entry, looked up): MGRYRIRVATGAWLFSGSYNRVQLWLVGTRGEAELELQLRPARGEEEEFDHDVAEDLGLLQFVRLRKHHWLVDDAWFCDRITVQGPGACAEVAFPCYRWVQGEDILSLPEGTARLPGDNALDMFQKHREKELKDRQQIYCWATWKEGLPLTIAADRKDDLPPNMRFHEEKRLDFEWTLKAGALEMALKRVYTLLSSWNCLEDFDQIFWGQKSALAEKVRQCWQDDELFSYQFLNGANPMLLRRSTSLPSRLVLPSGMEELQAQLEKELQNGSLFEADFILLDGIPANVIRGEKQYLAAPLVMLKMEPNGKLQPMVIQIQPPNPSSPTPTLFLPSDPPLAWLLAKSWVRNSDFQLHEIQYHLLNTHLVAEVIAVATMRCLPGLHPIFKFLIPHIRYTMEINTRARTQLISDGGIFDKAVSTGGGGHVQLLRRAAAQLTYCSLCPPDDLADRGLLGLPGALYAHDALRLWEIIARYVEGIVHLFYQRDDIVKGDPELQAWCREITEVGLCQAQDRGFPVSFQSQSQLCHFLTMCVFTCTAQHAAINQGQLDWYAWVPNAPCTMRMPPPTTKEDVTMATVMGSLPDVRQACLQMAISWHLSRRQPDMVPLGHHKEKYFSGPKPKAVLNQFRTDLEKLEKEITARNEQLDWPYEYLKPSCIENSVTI
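Purified human 12hLO (150 nM final) in 25 mM Hepes, 0.01% Triton X-100, pH 7.0 was preincubated 15 min at room temperature with compound. Then 40 uM arachidonic acid was added, 30 min. Hydroperoxide was read by Fe-XO absorbance ratio 573/405 nm.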
LDHA block = inhibitors of human lactate dehydrogenase A; P00338; activity change, % (values are at about 110 or 230 µM); 480,000 tested, 0.15% active; purified LDHA, NADH/diaphorase-resazurin fluorescence; active compounds read low; AID 1347041; in the data active = activity change below about -30%; inconclusive = mostly about -25% to -30%;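 also: plate controls were DMSO wells for no effect and wells without enzyme for full effect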
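Human LDH5 (2 nM) was incubated with 0.06 mM NADH and 0.2 mM pyruvate for 5 min at room temperature in Tris pH 7.4. Remaining NADH was coupled through diaphorase/resazurin, and resorufin fluorescence was read at 0 and 20 min.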
A549 viability = A549 cytotoxicity, counter-screen for Nrf2 inhibitors | 390,000 tested, 0.16% active | A549 ARE-Fluc cells, CellTiter-Fluor viability, 18-24 h | Potency, µM (titrated, usually from 46 µM), for inactives: at the highest dose activity change, negative = cytotoxicity, usual class: inhibitors; also: potency is read from the fitted curve at half-maximal effect; % is scaled to controls: 0 for no effect and ±100 for the full control effect
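Cytotoxicity counterscreen: CellTiter-Fluor fluorescence was measured in A549 ARE_Fluc cells after 18-24 h of compound exposure in a concentration series. The subsequent BugLite luminescent read reports ARE-luciferase activity.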
IDH1 R132H inh = blocks human mutant IDH1 R132H enzyme. O75874. IDH1-R132H enzyme, NADPH consumption, diaphorase/resazurin fluorescence. Potency, µM (series often up to 76.6 µM), for the others: at the highest dose activity change, negative = inhibition, hits mostly inhibitors. 390,000 tested, 0.093% active. AID 602179; also: potency is read from the fitted curve at half-maximal effect; % is scaled to controls: 0 for no effect and ±100 for the full control effect; nearly all actives have a fitted effect of over 65% in size
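IDH1-R132H (0.5 ug/mL dispensed) in pH 7.5 Tris buffer was preincubated 30 min with compound, then given a substrate mix of 0.016 mM NADPH and 2 mM alpha-KG for 80 min at room temperature; remaining NADPH was read by diaphorase/resazurin fluorescence.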
Numbers without * were called inactive; ! = not active in a repeat; [ ] = remark or other dose. Unless noted, calls follow the shape of the dose curve; as a rule, active = well fitted curve in the direction sought with a large enough effect; inconclusive = small, poorly fitted or top-dose-only effect, or another doubt; inactive = no such curve, though single readings can be large; an effect the other way counts as inactive or inconclusive.

Screening Cc1cc(C(=O)COC(=O)c2cccs2)c(C)n1Cc1ccco1 returned 12-LOX inh -26.9% and LDHA block -33.3*.
C(=Nc1ccc(Nc2ccccc2)cc1)c1ccc(OCc2ccccc2)cc1 was read as 12-LOX inh inconclusive and LDHA block -22.7.
Cc1ccccc1-c1noc(-c2ccc(NC(C)c3cnn(C)c3)nc2)n1 (stereo not drawn) was read as 12-LOX inh 22.4%.
Screening CC(=O)c1nnn(-c2nc(N(C)C)nc(N(C)C)n2)c1C returned 12-LOX inh 5.3% and LDHA block 2.0.
For COc1ccc2nc(/C=C/c3cccc(O)c3)sc2c1 the results were 12-LOX inh 6.31µM* and LDHA block -21.8.
Cc1ccc(NC(=O)c2nc[nH]c2C(=O)N[C@@H](C)c2ccccc2)cc1 was read as Nrf2 activator -1.9%, Nrf2 inh inconclusive, 12-LOX inh inconclusive, LDHA block 1.0, A549 viability -4.6% and IDH1 R132H inh -7.6%.
For CC(C)N1CCC(NC(=S)NCc2ccc(F)cc2)CC1 the results were 12-LOX inh -97.8% and LDHA block 6.9.
`Cc1cc(C(=O)CSc2nc(N)cc(=O)[nH]2)c(C)n1-c1ccc(OC(F)F)cc1` gave Nrf2 activator 3.0%, Nrf2 inh 18.4µM*, 12-LOX inh 243.3%, LDHA block -7.1, A549 viability -18.0% and IDH1 R132H inh -1.4%.
CC(C)(C)OC(=O)N(CCc1ccccc1)Cc1cccc(OCc2cccc(NC(=O)C3CCC3)c2)c1 was read as Nrf2 activator 3.8%, Nrf2 inh inconclusive, 12-LOX inh 17.6%, LDHA block -0.8, A549 viability -3.3% and IDH1 R132H inh 1.1%[38.3 µM].
O=S(=O)(/C(=C\c1ccc(C(F)(F)F)cc1)c1nc2ccccc2[nH]1)c1ccccc1 was read as Nrf2 activator -2.6%, Nrf2 inh 16.4µM*, LDHA block 2.9, A549 viability inconclusive and IDH1 R132H inh -15.9%.
Screening CC(C)(C)C(=O)N1CCN(c2ccc(NC(=O)c3ccc([N+](=O)[O-])o3)cc2)CC1 returned Nrf2 activator inconclusive, Nrf2 inh inconclusive, 12-LOX inh -12.4%, LDHA block 2.0, A549 viability -16.8% and IDH1 R132H inh 14.1%.
For CCN1CC(=O)C=C(C)C1 the results were 12-LOX inh inconclusive and LDHA block 5.1.
For O=C(CCc1nc2ccccc2s1)N1CCN(c2ccccc2)CC1 the results were Nrf2 activator 0.6%, Nrf2 inh inconclusive, 12-LOX inh 0.0%, LDHA block 1.7, A549 viability -0.5% and IDH1 R132H inh -7.0%.
`COc1ccc2oc(/C=C/N(C)C)c(C(=O)c3ccc(Cl)cc3)c2c1` gave Nrf2 activator -0.4%, 12-LOX inh 7.08µM*, LDHA block -6.2, A549 viability -7.0% and IDH1 R132H inh 2.6%.
For O=C(CCCCCCCC(=O)NCCCN1CCOCC1)NCCCN1CCOCC1 the results were 12-LOX inh 24.7% and LDHA block 5.4.
CCOC(=O)c1oc2ccc(S(=O)(=O)Nc3ccc4c(c3)n(C)c(=O)n4C)cc2c1C was read as Nrf2 activator 7.9%, Nrf2 inh 20.6µM*, 12-LOX inh 9.8%, LDHA block -1.5, A549 viability -4.9% and IDH1 R132H inh 4.9%.
For CC(C)N(C(=O)[C@H]1CC(CC(=O)NCC23CC4CC(CC(C4)C2)C3)C(=O)N2CCc3c([nH]c4ccccc34)[C@]12C)C(C)C (stereo partly drawn) the results were Nrf2 activator -1.3%, Nrf2 inh 25.9µM*, 12-LOX inh -9.6%, LDHA block -1.9, A549 viability inconclusive and IDH1 R132H inh -8.5%.
`CCNCc1ccc(-c2ccccc2)o1` gave 12-LOX inh 15.8µM*! and LDHA block -14.3.
`O=C(NC(=S)Nc1cc(Cl)ccc1N1CCOCC1)c1ccc(-c2cccc(Cl)c2)o1` gave Nrf2 activator -0.3%, 12-LOX inh -13.0%, LDHA block -9.1, A549 viability -4.1% and IDH1 R132H inh -1.7%.
`Cc1ccc(/C(=N\O)c2oc3c(C)c4oc(=O)cc(C)c4cc3c2C)cc1` gave Nrf2 activator 0.0%, Nrf2 inh 23.1µM*, 12-LOX inh 0.0%, LDHA block -0.7, A549 viability inconclusive and IDH1 R132H inh -5.1%.
`CCOC(=O)c1cc2c(C)n(-c3ccc(OCC)cc3)c(C)c2ccc1=O` gave Nrf2 activator 2.4%, Nrf2 inh inconclusive, 12-LOX inh 39.8µM*, LDHA block -2.3, A549 viability -7.2% and IDH1 R132H inh -6.7%.
For CCOC(=O)N1CCC(N2CCN(c3cc(C)ccc3C)CC2)CC1 the results were Nrf2 activator -0.5%, Nrf2 inh inconclusive, 12-LOX inh 6.31µM*, LDHA block 2.5, A549 viability -14.9% and IDH1 R132H inh 1.4%.
For O=C(Nc1ccccc1C(=O)NCc1ccccc1)c1cccnc1 the results were 12-LOX inh -0.7% and LDHA block 6.5.
`COCCCNc1nc2ccccc2nc1NS(=O)(=O)c1ccc(Cl)cc1` gave Nrf2 activator -1.0%, Nrf2 inh 2.1%, 12-LOX inh 0.0%, LDHA block -5.4, A549 viability 12.1% and IDH1 R132H inh 3.0%.
Screening CCC(=O)Oc1ccc2oc(-c3ccc(OC)cc3)cc(=O)c2c1 returned 12-LOX inh 36.7% and LDHA block 15.8.
Screening CN1CCN(C(=O)CCN2C(=O)/C(=C\c3ccc(Cl)cc3Cl)SC2=S)CC1 returned Nrf2 activator 12.6µM*, Nrf2 inh inconclusive, 12-LOX inh inconclusive, LDHA block 11.0, A549 viability 7.31µM* and IDH1 R132H inh 0.5%.
COc1ccc(/C=N/Nc2nc(C)cc(-c3ccccc3)n2)cc1OC was read as Nrf2 activator 0.0%, Nrf2 inh 23.1µM*, 12-LOX inh 25.1%, LDHA block -0.8, A549 viability -6.5% and IDH1 R132H inh 2.4%.
For CC(C)(C)c1ccc(C(=O)NC(=S)NCC2CCCO2)cc1 (stereo not drawn) the results were Nrf2 activator -0.6%, Nrf2 inh 1.1%, 12-LOX inh 7.94µM*, LDHA block -15.3, A549 viability 1.1% and IDH1 R132H inh 2.2%.
